# From ChEMBL document CHEMBL4888484, “Replenishing the malaria drug discovery pipeline: Screening and hit evaluation of the MMV Hit Generation Library 1 (HGL1) against asexual blood stage Plasmodium falciparum ,using a nano luciferase reporter read-out” (2022)
# Among all 150,000 compounds or so, about 540 (0.36%) showed an effect of 50% or more. This is one part of a sample in which strong results are shown more often than they occur.
# Test system: Plasmodium falciparum
# Experiment: Primary screen in NF54 nanoGlo assay, in single point, at 2uM, 72h; a lower Z score goes with more inhibition
# Assay type: functional, Erythrocyte
# Conditions: timepoint 72 hour
Compound,% Inhibition,Z score
O=C(C1CCC(C2CC2)N1)N1CCC2(CCc3ccccc3C2=O)CC1 (configuration not stated),1%,-0.19
C[N+]12CCCCC1C(OC(=O)C1(c3ccccc3)CCCC1)CCC2 (configuration not stated),63%,-6.6
CCC[C@H]1CN(C(=O)c2cccc3cn[nH]c23)CCN1CCOC,4%,-0.6
O=C(NCCN1CCCCC1)c1n[nH]c2c1CCc1ccccc1-2,52%,-0.47
CC1=C(c2ccc(Cl)cc2)S(=O)(=O)N=C1N1CCC(C(=O)NCCN(C)C)CC1,-18%,1.96
O=C(CCC(=O)c1ccc2c(c1)OCCCO2)NCc1ccccc1,-7%,1.26
O=C(NCCc1n[nH]c(=O)[nH]1)c1c(F)cc(Br)cc1F,-3%,0.32
OCc1cc(CN[C@H]2CCCNc3ccccc32)ccc1F,4%,-0.52
CC1(C)CCCN1S(=O)(=O)c1onc(C2CC2)c1Cl,-3%,0.41
CC(C)C(=O)N1CCc2ccc(OCc3nc(C(=O)N(C)Cc4ccccc4)cs3)cc2[C@@H]1c1ccccc1,1%,-0.07
Cc1nn(C(C)(C)C)c2nc(C3CC3)cc(C(=O)N(C)c3ccccc3)c12,55%,-8.04
Cc1nn(-c2nc3ccccc3[nH]2)c2c1[C@@H](c1c(C)sc3ccccc13)CC(=O)N2,4%,-0.46
Cc1cc(NC(=O)c2ccccc2C(=O)c2ccc(Cl)cc2)ccc1N1CCCC1=O,-10%,1.56
N[C@@H](c1ccc2c(c1)CCO2)c1cc(Cl)ccc1Cl,0%,-0.02
COc1ccc(-c2nc(C)cc(C)c2CNC(=O)c2ccco2)cc1,-2%,0.33
O=S(=O)(c1cccc(Cl)c1)N1CCc2nc(N3CCCCC3)nc(Oc3ccccc3)c2C1,53%,-13.31
CCc1cccc2c(C3=CCN(C(=O)Nc4cn[nH]c4)CC3)c[nH]c12,-8%,1.44
O=C(c1cccc(-n2cnnn2)c1)N1CCn2c1nc1ccccc12,2%,-0.23
Cc1ccsc1CN(Cc1cccnc1)CC(C)C,-9%,0.87
Cc1ccc(C(=O)C[n+]2cc(-c3ccc(Br)cc3)n(C)c2N)cc1,38%,2.56
COc1cccc(CN2C(=O)c3cc4ccc(OC)cc4n3C[C@@]2(C)C(=O)NC2CCCCCC2)c1,-12%,1.58

Compound,% Inhibition,Z score
COc1cc(CNCCCN2CCOCC2)ccc1OCc1ccc(Cl)cc1,50%,-4.4
CCc1nc(O)c(C(=O)N2CCOc3cc(F)c(F)cc32)cc1C,-5%,0.67
Cc1ccccc1Cc1c(C)[nH]c2[nH]n(-c3ccccc3)c(=O)c2c1=O,10%,-1.18
Cc1ccc(NS(=O)(=O)c2cc(-c3nc(C)c(C)s3)sc2C)c(C)c1,-5%,0.62
Cc1oc(C2CCN(C(=O)Nc3cccc(F)c3C)CC2)nc1C(=O)N1CCCC1,-3%,0.55
Clc1ccc(-c2nnc(-c3ccco3)c3nocc23)cc1,3%,-0.41
Cc1nnc([C@@]23COC[C@@H]2CN(C(=O)c2cccc4[nH]ccc24)C3)o1,-10%,1.33
C[C@@H](CN1CCOCC1)NC(=O)c1cccc2c1C(=O)OC2(C)C,2%,-0.36
Clc1cnn(CCN2CCc3onc(-c4cccc5ccccc45)c3C2)c1,-5%,0.7
O=C(CN1CCCN(c2ccc(C(F)(F)F)cn2)CC1)Nc1ccccc1,0%,0.05
CN(CC(=O)NCc1cccs1)c1nnc(N2CCCC2=O)s1,-2%,0.36
COc1ccccc1N1CCN(C(=O)c2nnn(-c3ccccc3Cl)c2-c2cccnc2)CC1,50%,-6.51
Cc1n[nH]c(C)c1CCCNC(=O)[C@@H]1Cc2ccccc2CN1C,-7%,1.24
CCN1CCN(c2cccc(NC(=O)c3cc(F)cc4c(=O)c5cc(F)ccc5[nH]c34)c2)CC1,95%,-17.54
CC(C)Cn1cccc(C(=O)Nc2cn(C)nc2-c2ccco2)c1=O,-9%,1.12
CC(C)(C)c1ncc(-c2cc(F)cc3cccnc23)[nH]1,-16%,1.82
Cc1ccc(CN2CCN([C@H]3CCN(Cc4ccccc4)C3)CC2)nn1,6%,-0.85
CN(c1cnn(C)c1)S(=O)(=O)c1ccccc1,-12%,1.93
CC(C)n1ccnc1CN1CCC[C@@](O)(CNC(=O)N2CCCCC2)CC1,-5%,0.65
CC(C)(C)OC(=O)N1CCC2(CC1)NN=C1C=C(N3CCN(c4ccccc4F)CC3)N=CN12,50%,1.26
COc1cc(C)c2[nH]c3c(c(=O)c2c1)CN(CC(=O)Nc1ccc2c(c1)OCCO2)CC3,52%,-1.23

Compound,% Inhibition,Z score
CC(C)(C)c1ccc(=O)n(CC2CN(c3cnsn3)C2)n1,-16%,2.38
Cc1ccc(NC(=O)Cn2cc(S(=O)(=O)N3CCCCCC3)ccc2=O)c(C)c1,-2%,0.3
O=C(NC1CCCC1)[C@@H](c1ccccc1)N1CCS(=O)(=O)CC1,7%,-0.84
COc1ccc(CNCCC2C(C)CN(C)C(C)C2Cc2ccccc2)cc1 (configuration not stated),55%,-7.17
CC1CCC(C(C)C)C(OC(=O)COC(=O)c2ccncc2)C1 (configuration not stated),-10%,1.31
C[C@@H](CN1CCc2ccccc2C1)NC(=O)c1cnc2c(c1)CCCC2,-3%,0.47
Cc1cccc(-n2c(=O)[nH]c3nc(NCCN(C)C)ncc3c2=O)c1C,50%,-0.77
Cc1ccccc1C(=O)N(Cc1cccc(F)c1)c1ccc(CC(=O)NCCN2CCCCC2)cc1,58%,-4.25
COc1ccccc1N(C)Cc1c(C)noc1C,7%,-0.98
COc1cccc(-c2nc(C)c(C(=O)NCc3nnc4ccccn34)s2)c1,-3%,0.36
COc1cccc(S(=O)(=O)N2CCC(OCCOc3ccccc3)CC2)c1,53%,-0.06
Cc1ccc(S(=O)(=O)Nc2c(S(=O)(=O)c3ccc(C)cc3)c3nc4ccccc4nc3n2CCC(C)C)cc1,85%,-10.94
Cn1cc([C@@H]2CCCN2Cc2nccn2Cc2ccccc2)cn1,-5%,0.74
Cc1nn(-c2ccccc2Cl)c(O)c1C(c1ccsc1)c1c(C)nn(-c2ccccc2Cl)c1O,6%,-0.74
Cn1cccc(C(=O)N2CCC(c3nnc(C(F)(F)F)o3)CC2)c1=O,-12%,1.33
CC1CC(C(=O)NCC2CCCCC2)c2ccccc2N1 (configuration not stated),3%,-0.43
CCc1nnc([C@@H]2CCCN2C(=O)NCc2ccc(F)cc2)[nH]1,-5%,0.68
OCCN(CCO)C[C@H](O)COc1c(Br)cc(Br)cc1Br,-7%,1.05
Cc1n[nH]nc1-c1nc(-c2ccncc2)nn1[C@H]1CCS(=O)(=O)C1,-6%,0.87
CCOC(=O)Nc1nc(C)c(-c2nc3ccccc3c(=O)n2-c2ccc(OC)cc2)s1,37%,0.52
O=C(Nc1cccc(C(F)(F)F)c1)C1(F)C(F)(F)C(F)(F)C(F)(F)C(F)(F)C1(F)F,2%,-0.22

Compound,% Inhibition,Z score
Cc1nc(C)c(CC(=O)N2CCN(c3ccccc3)CC2)c(=O)[nH]1,-33%,3.87
CC(Nc1ccc(C#N)nc1)C1CCCOC1 (configuration not stated),1%,-0.15
C[C@H](Oc1ccccc1F)c1nnc2n1CCCC2,-9%,1.39
COC(=O)c1cc(OC)ccc1-c1cccc(C(=O)N2CCNC[C@@H]2C)c1,-17%,1.67
O=C(Nc1ccc(Br)cn1)c1ccc(-c2ccc(Cl)c(Cl)c2)o1,31%,-3.51
C[C@@H](C1CC1)N(CC(=O)Nc1ccc(F)cc1F)C1CC1,-12%,1.76
COc1ccc(CN2C[C@H]3CC[C@@H](C2)N(C(=O)c2nc(C)c[nH]2)C3)cc1,-2%,0.32
CN(C)CCN(Cc1ccsc1)C(=O)c1cc2cc(F)ccc2[nH]1,-5%,0.68
O=C(N[C@H]1CCc2ncccc2C1)c1cccc(B(O)O)c1,-4%,0.45
CCc1ccc(CN2CCC[C@H](CNC(=O)c3ccc[nH]3)C2)nc1,-4%,0.44
COc1ccc(C(=O)N(Cc2ccc(OS(=O)(=O)c3ccc(F)cc3)cc2)C(C)C)c(OC)c1,-14%,1.5
Cc1nnc(CN2CCC[C@H](c3nc(C(C)C)cs3)C2)s1,-8%,1.01
CC(C)(C)OC(=O)NC1CC(NCC(O)c2ccco2)C12CCC2 (configuration not stated),0%,0.02
CCOc1ccc(NC(=O)C2CCN(c3c(C(=O)N(CC)CC)cnc4snc(C)c34)CC2)cc1,5%,-0.93
COc1ccc(CC(=O)Nc2cc(C3CC3)nn2-c2nc(C)cc(=O)[nH]2)cc1,0%,-0.01
O=C(N[C@@H]1C[C@H]1C1CCCCC1)N1CCC(N2CCCCC2)C1 (some centres not stated),-9%,1.45
CCC(C)(C)NC(=O)Cn1c(C)ccc(NS(=O)(=O)c2ccc(C)cc2)c1=O,-4%,0.69
CCc1ccc(/C=C/c2c[nH]c3ccccc23)[n+](CC)c1,93%,-8.52
